High-throughput results deposited in PubChem BioAssay by National Center for Advancing Translational Sciences (NCATS).
DT40 TDP1 CPT = qHTS for Inhibitors of human tyrosyl-DNA phosphodiesterase 1 (TDP1): qHTS in cells in presence of CPT; Potency, µM (doses to about 46.2 µM), actives largely listed as inhibitors; chicken DT40 Tdp1-/-;hTDP1 cells + 20 nM CPT, ATP luminescence, 48 h; AID 686979, 2013; hit rate 12% among 420,000; also: nearly all actives have a fitted effect of over 55% in size
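Chicken DT40 Tdp1-/- cells complemented with human TDP1, 400 cells/well, exposed to compounds plus 20 nM camptothecin for at least 48 h at 37 C; viability read as ATP content by CellTiter-Glo luminescence.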
IL1B secr inh = qHTS for Inhibitors of Inflammasome Signaling: IL-1-beta AlphaLISA Primary Screen | activity change, % at 57.5 µM | THP-1 LPS/ATP IL-1B secretion, AlphaLISA, 16 h; hits give low values | hit rate 4.7% among 360,000; in the data active = activity change below about -50%; inconclusive = mostly about -30% to -49%
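THP-1 cells pretreated 1 hr with compounds (up to 57.5 uM final), then stimulated with LPS (250 ng/mL final) plus ATP (1.25 mM final); secreted IL-1B measured by AlphaLISA after 16 hr, decreased signal indicating inhibition.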
DT40 TDP1 no CPT = qHTS for Inhibitors of human tyrosyl-DNA phosphodiesterase 1 (TDP1): qHTS in cells in absence of CPT | DT40 Tdp1-/- hTDP1 cells, no CPT, ATP luminescence, 48 h | Potency, µM (titrated, usually from 46.2 µM), most hits filed as inhibitors | hit rate 15% among 420,000; also: nearly all actives have a fitted effect of over 55% in size
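Chicken DT40 Tdp1-/- cells complemented with human TDP1, screened without camptothecin (DMSO vehicle only), 400 cells/well. Compounds pin-transferred, cells incubated at 37 °C for at least 48 hr. Growth read as ATP-dependent luminescence (CellTiter-Glo, 30 min at RT).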
HT1080 IDH1KD tx = qHTS for induction of synthetic lethality in tumor cells producing 2HG: qHTS for the HT-1080-IDH1KD cell line. HT-1080 IDH1 knockdown viability, ATP luminescence, 48 h. Potency, µM (top dose mostly 46.1 µM), most hits filed as cytotoxic. hit rate 2% among 360,000. AID 686971, 2013
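Cytotoxicity counter-line: IDH1KD HT-1080, 48 h, CellTiter-Glo. Curves classed by r2, magnitude and activity.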
HT1080-NT tox = qHTS for induction of synthetic lethality in tumor cells producing 2HG: qHTS for the HT-1080-NT fibrosarcoma cell line; HT-1080-NT fibrosarcoma viability, CellTiter-Glo ATP luminescence, 48 h; Potency, µM (doses to about 46.1 µM), actives largely listed as cytotoxic; hit rate 1.6% among 360,000;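 also: NT is the 2HG producing partner of a matched IDH1 knockdown line; nearly all actives have a fitted effect of over 55% in size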
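HT-1080-NT fibrosarcoma cells (2HG-overproducing), 750 cells/well in RPMI with 5% FBS, dosed after 2 h and incubated 48 h at 37C. CellTiter-Glo luminescence normalized to DMSO and no-cell wells; concentration-response curves fitted and classed.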
Of the large screens only hits and unclear results are named; the others gave an inactive call. Most compounds without a hit are left out; they make up all but 19% or so of the library. Unless noted, calls follow the shape of the dose curve; as a rule, active = well fitted curve in the direction sought with a large enough effect; inconclusive = small, poorly fitted or top-dose-only effect, or another doubt; inactive = no such curve, though single readings can be large; an effect the other way counts as inactive or inconclusive.

CCC(=O)N1CCc2cc(Br)cc(S(=O)(=O)N3CCCCCC3)c21	DT40 TDP1 CPT inconclusive, DT40 TDP1 no CPT inconclusive
N#Cc1ccc2sn(-c3ccccc3)c(=O)c2c1	DT40 TDP1 CPT 3.7µM, DT40 TDP1 no CPT 4.6µM
COc1ccc(OC)c(S(=O)(=O)n2cnc3ccccc32)c1	DT40 TDP1 CPT inconclusive, DT40 TDP1 no CPT 16.4µM
COc1cc(/C=C2/C(=N)N3C(c4ccccc4)=CSC3=NC2=O)ccc1OCC(=O)O	DT40 TDP1 CPT 21µM, DT40 TDP1 no CPT 15µM
COc1ccc(NS(=O)(=O)c2ccc3c(c2)NC(=O)CO3)c(OC)c1	none
O=C(Nc1cc(F)cc(F)c1)c1ccc(NCCCN2CCCCCC2)c([N+](=O)[O-])c1	DT40 TDP1 CPT inconclusive, IL1B secr inh -76, DT40 TDP1 no CPT inconclusive, HT1080 IDH1KD tx inconclusive, HT1080-NT tox inconclusive
Cc1cc2c(cc1S(=O)(=O)NCc1ccc(F)cc1)OCCN2C	none (no result: IL1B secr inh, HT1080 IDH1KD tx, HT1080-NT tox)
Cc1cc(Br)cn2c(Cc3ccccc3C(F)(F)F)c(-c3ccccc3)nc12	DT40 TDP1 CPT inconclusive, DT40 TDP1 no CPT inconclusive
COCCn1c(SCC(=O)/C=C2\N(C)c3ccccc3C2(C)C)nnc1-c1ccncc1	DT40 TDP1 CPT 23µM, IL1B secr inh inconclusive, DT40 TDP1 no CPT 23µM
Cc1ccc(NC(=O)COC(=O)c2ccc3c(c2)C(=O)N(CCc2ccccc2)C3=O)c(C)c1	DT40 TDP1 CPT inconclusive, DT40 TDP1 no CPT 6.5µM
CC1=C(C(=O)OCc2ccccc2)C(c2cccc3ccccc23)NC(=O)N1CCCC(=O)O (stereo unspecified)	none
CCn1c(SCC(=O)c2ccccc2)nnc1-c1cccs1	none
CCc1c(C)nc2ncnn2c1N1CCC(C(=O)NCc2cccc(OC)c2)CC1	DT40 TDP1 CPT inconclusive, DT40 TDP1 no CPT inconclusive, HT1080 IDH1KD tx inconclusive
COc1cccc(NS(=O)(=O)c2ccc3[nH]cc(C(=O)NC4CCCCC4)c(=O)c3c2)c1	DT40 TDP1 CPT 18µM, DT40 TDP1 no CPT 18µM (no result: IL1B secr inh, HT1080 IDH1KD tx, HT1080-NT tox)
CCOc1cc(NC(=O)c2cccs2)c(OCC)cc1NC(=O)c1ccccn1	DT40 TDP1 CPT inconclusive, DT40 TDP1 no CPT inconclusive, HT1080-NT tox inconclusive
COCCn1c(=O)c(-c2cc(F)cc(F)c2)nc2cnc(N(C)C)nc21	none (no result: IL1B secr inh, HT1080 IDH1KD tx, HT1080-NT tox)
COc1ccc(N2CCCn3c2nc2c3c(=O)n(Cc3ccccc3F)c(=O)n2C)c(OC)c1	none
O=C(Cc1cccc2ccccc12)NO	none (no result: IL1B secr inh)
CC(=O)c1cnc2c(-c3ccccc3)c(-c3ccccc3)nn2c1C	none
COc1ccccc1C(=O)Nc1ccc(S(=O)(=O)Nc2cc(C)nc(C)n2)cc1	none
CC(=O)c1cccc(OCC(=O)Nc2ccccc2N2CCOCC2)c1	DT40 TDP1 CPT 18µM, IL1B secr inh inconclusive, DT40 TDP1 no CPT inconclusive
CC1(C(=O)Nc2ccc3c(c2)OCCO3)CCN1C(=O)Cc1ccc(-c2ccccc2)cc1 (stereo unspecified)	DT40 TDP1 CPT inconclusive, DT40 TDP1 no CPT inconclusive, HT1080 IDH1KD tx inconclusive, HT1080-NT tox inconclusive
Cc1ccc(S(=O)(=O)N2CCOC23CCN(C(=O)c2cc(Cl)ccc2Cl)CC3)cc1	DT40 TDP1 CPT inconclusive, DT40 TDP1 no CPT inconclusive
Cc1ccc(C(=O)N2CCN(c3cnn(C)c(=O)c3Cl)CC2)cc1	none
COc1ccc(CC2(CO)CCN(Cc3ccc(OC(F)(F)F)cc3)CC2)cc1	DT40 TDP1 CPT inconclusive, DT40 TDP1 no CPT 18µM, HT1080-NT tox inconclusive (no result: IL1B secr inh)
COc1ccc(S(=O)(=O)N(C)C)cc1NC(=O)CSc1nncs1	none
CCc1nc(C)c(C(=O)N2CCCC(C(=O)Nc3cccc(-c4cccc(C)c4)c3)C2)o1 (stereo unspecified)	DT40 TDP1 CPT 13µM, IL1B secr inh -82, DT40 TDP1 no CPT 10µM
O=C(CCCSc1nc2ccccc2[nH]1)NCc1ccccc1F	DT40 TDP1 CPT inconclusive, DT40 TDP1 no CPT 21µM
COc1ccc(C(=S)N2CCOCC2)cc1OC(=O)c1cc(OC)c(OC)c(OC)c1	none
Cc1ccc(O)c(NC(=O)c2cc(-c3cccs3)on2)c1	IL1B secr inh -67, HT1080-NT tox inconclusive
CN(C)c1ccc(/C=N\NC(=O)c2ccc(Cn3cc(Cl)cn3)cc2)cc1	DT40 TDP1 CPT inconclusive, DT40 TDP1 no CPT 16µM, HT1080 IDH1KD tx inconclusive, HT1080-NT tox inconclusive
Cc1ccc(Nc2nc3ccc(C)cc3nc2-n2nc(C)cc2C)c(C)c1	none (no result: IL1B secr inh, HT1080 IDH1KD tx, HT1080-NT tox)
C/C(Cn1nnc([N+](=O)[O-])n1)=N\NC(=O)c1ccc(C)cc1	DT40 TDP1 CPT 13µM, DT40 TDP1 no CPT 15µM
CC(=O)Nc1ccc(S(=O)(=O)N[C@@H](C)C(=O)OCC(=O)Nc2ccc3c(c2)OCCO3)cc1	none
Cc1onc(-c2ccccc2Cl)c1C(=O)N(Cc1nc(-c2ccccc2)no1)C1CCCCC1	DT40 TDP1 CPT inconclusive, DT40 TDP1 no CPT 18µM, HT1080 IDH1KD tx inconclusive
O=C1CSC(=S)N1Cc1cccnc1	DT40 TDP1 CPT 4.6µM, IL1B secr inh -84, DT40 TDP1 no CPT 4.6µM, HT1080 IDH1KD tx inconclusive, HT1080-NT tox inconclusive
Cc1ccc(C)c(-c2ccc(=O)n(Cc3cccc(Br)c3)n2)c1	IL1B secr inh -98, DT40 TDP1 no CPT inconclusive, HT1080 IDH1KD tx inconclusive, HT1080-NT tox inconclusive
O=C(NC1CCCc2c1cnn2-c1cc(F)cc(F)c1)c1ccc[n+]([O-])c1 (stereo unspecified)	none
CC1(c2ccccc2)NC(=O)N(Cc2ccc([N+](=O)[O-])cc2)C1=O (stereo unspecified)	none
CCc1c(C)nc2ncnn2c1NCc1cccs1	DT40 TDP1 CPT inconclusive, DT40 TDP1 no CPT 26µM
COC(=O)COc1cccc(NC(=O)c2cc(OC)cc(OC)c2)c1	IL1B secr inh -99.7
Cc1ccccc1N(C(=O)Cc1c[nH]c2ccccc12)C(C(=O)NC1CCCCC1)c1ccco1 (stereo unspecified)	DT40 TDP1 CPT 21µM, DT40 TDP1 no CPT 9.2µM, HT1080 IDH1KD tx inconclusive, HT1080-NT tox inconclusive
CCOc1ccccc1NC(=O)C(=O)/C=C(\O)c1cc(OC)ccc1OC	DT40 TDP1 CPT 5.8µM, DT40 TDP1 no CPT 5.17µM
